Reference: PubChem BioAssay AID1508619 (National Center for Advancing Translational Sciences (NCATS), 2020)
Results filed as inconclusive are left out. Activity calls are given as the source filed them. Calls come from the whole dose curve; as a rule, active = well fitted inhibition curve with a large enough effect; inconclusive = small, poorly fitted or top-dose-only effect; inactive = no such curve, though single readings can be large or run the other way.

experiment: Counterscreen qHTS for Identification of Calcium Integrin Binding Protein 1 (CIB1) Competitor; settings: series mostly up to 114 µM; activity, negative = inhibition: at the top concentration
Text: Assay Provider: Ulhas P. Naik, PhD
Sidney Kimmel Medical College
Thomas Jefferson University, Philadelphia, PA
Primary function of platelets is to maintain hemostasis. At the site of vascular injury, platelets adhere to adhesive proteins such as collagen and von Willebrand factor. Adherent platelets are activated and generate soluble platelet agonists such as thrombin, ADP and thromboxane A2. Following exposure of circulating platelets to these agonists, results in platelet shape change, granule secretion and activation of platelet integrin alphaIIb-beta3. Ligand binding to activated integrin alphaIIb-beta3 triggers outside-in signaling, leading to platelet aggregation, stabilization of platelet plug, and clot retraction. Upon atherosclerotic plaque rupture also causes platelet plug formation, which underlies a number of cardiovascular diseases such as myocardial infraction and stroke. A number of anti-platelet drugs such as aspirin, clopidogrel, prasugrel, vorapaxar, and eptifibatide are currently available to prevent the thrombotic complications. However, these anti-platelet agents have several limitations including inherent variability in individual responses, developing resistance, and serious bleeding side effects. For these reasons they are not suitable for long-term protection. Based on the experiences with current anti-platelet drugs, it appears that the most useful therapeutic approach is to intersect the secondary responses such as integrin outside-in signaling or recruitment of platelets by TxA2 and secreted ADP. Compounds, which can largely preserve the primary hemostatic function of platelets but inhibit secondary response will be most desired therapeutic agents for treatment of cardiovascular disease.
CIB1 is a calcium integrin binding protein, which specifically interact with the alphaIIb subunit of integrin alphaIIb-beta3. Binding of CIB1 to alphaIIb regulates the outside-in signaling in platelets, which is needed for thrombus stabilization and thrombus growth. […] Therefore, we propose that discovery of a small molecule that can prevent the association of CIB1 and alphaIIb-beta3 will be a potential anti-platelet agent that can block the thrombus formation without undue effect on hemostasis.
To develop fluorescence polarization (FP) assay using fluorescently labeled alphaIIb peptide and CIB1 protein. Using FP assay characterize the binding affinity, competitive inhibition, and acceptable Z factor (0.5 to1) in order to perform the HTS to identify small molecule compound that can prevent CIB1 binding to platelet integrin alphaIIb-beta3. Active compounds were re-acquired and validated using confirmatory and counterscreens (using 100 nM scrambled peptide).
[1] Naik MU, Nigam A, Manrai P, et al. CIB1 deficiency results in impaired thrombosis: the potential role of CIB1 in outside-in signaling through integrin alpha IIb beta 3. J Thromb Haemost. 2009;7(11):1906-1914. doi:10.1111/j.1538-7836.2009.03581.
SEQUENCE No. (1, 2, 3, etc.); […] (e.g., Cells, Incubation, Reagent, etc.); VALUE and DESCRIPTION.
1; Reagent; 3 uL; Protein or buffer (4/3x)
2; Compound; 46 nL; Control inhibitor / compound library
3; Time; 15 min; Room temperature incubation
4; Reagent; 1 uL; Fluorescent labeled peptide (4x)
5; Time; 1000 rpm; Centrifuge
6; Time; 15 min; Room temperature incubation
7; Detection; Ex 480/ Em 540; ViewLux Fluorescence Read
NOTES (numbers refer to sequence above)
1; Protein Mixture: C1B1-GST (final concentrations of 1 uM). Buffer composition: 5 mM HEPES pH 7.4, 125 mM NaCl, 5 mM CaCl2, 0.01% Tween20.
2; Control Inhibitor: unlabeled peptide (final concentration range 17.4 nM to 572 uM). Compound Library final concentration range 18.3 nM to 114 uM.
3; Room temperature incubation.
4; Fluorescent Labeled Peptide: FITC-alphaIIb (final concentration of 100 nM). Sequence of Scrambled peptide: Acetyl-[…]-FITC (purity is 95.37%).
6; Room temperature incubation.
[…]
% is set by controls: 0 for no effect and ±100 for the full control effect; potency is the fitted concentration of half-maximal effect.

| Structure (SMILES) | activity, negative = inhibition | Potency |
| --- | --- | --- |
| C[CH2][Hg][S]c1ccccc1C(=O)O | -2.63% (inactive) | – |
| CCCCCCCCCCCCCCCC[N+](C)(C)C | 4.61% (inactive) | – |
| COC[C@H]1OC(=O)c2coc3c2[C@@]1(C)C1=C(C3=O)C2CCC(=O)[C@@]2(C)C[C@H]1OC(C)=O (stereo not given in full) | -9.28% (inactive) | – |
| CC(=O)[O][Hg][c]1ccccc1 | 130% (inactive) | – |
| O=C1OC(c2ccc(O)c(S(=O)(=O)O)c2)(c2ccc(O)c(S(=O)(=O)O)c2)c2c(Br)c(Br)c(Br)c(Br)c21 | 42.2% (inactive) | – |
| O=C1C(I)=CC(=C(c2cc(I)c(O)c(I)c2)c2ccccc2C(=O)O)C=C1I | 334% (inactive) | – |
| N[C@@H](Cc1ccc(Oc2cc(I)c(O)c(I)c2)c(I)c1)C(=O)O | -9.7% (inactive) | – |
| CN(C)C(=S)SSC(=S)N(C)C | 1.45% (inactive) | – |
| CN(C)CCc1c[nH]c2cccc(O)c12 | – | 89.1 µM (active) |
| S=C(SSC(=S)N1CCCCC1)N1CCCCC1 | 19.7% (inactive) | – |
| COc1nn(CSP(=S)(OC)OC)c(=O)s1 | -8.92% [at 229 µM] (inactive) | – |
| O=c1oc2ccccc2c(O)c1C(CC(O)c1ccc(-c2ccc(Br)cc2)cc1)c1ccccc1 (stereo not given) | 79.8% (inactive) | – |
| O=c1c(C2CC(c3ccc(-c4ccc(Br)cc4)cc3)Cc3ccccc32)c(O)sc2ccccc12 (stereo not given) | 88.6% (inactive) | – |
| Cc1ccc([N+](=O)[O-])[c]2c1[O][Hg]2 | 131% (inactive) | – |
| CC1=C(O)C(=O)C=C2C1=CC=C1[C@@]2(C)CC[C@@]2(C)[C@@H]3C[C@](C)(C(=O)O)CC[C@]3(C)CC[C@]12C | – | 44.7 µM (active) |
